Screens deposited in PubChem by The Scripps Research Institute Molecular Screening Center.
This is a sample that favours compounds with a hit; in the whole collection about 4.8% have one here.
DAX1 inh-1 – inhibitors of DAX1 repression of SF-1 activated StAR promoter; HEK293T StAR-luciferase reporter, SF-1/DAX-1 repression relief; 1.1% of 370,000 active; AID 652010; inhibition, % at 6.8 µM;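 active = inhibition above the mean over all tested compounds plus 3 SD, cut at about 3.6% in these data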;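 also: 0% = DAX-1 cells with DMSO and 100% = cells lacking DAX-1 with DMSO; higher inhibition means more luminescence from relief of DAX-1 repression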
DAX1 inh-2 – inhibitors of human orphan nuclear receptor DAX1 (NR0B1). AID 504766. HEK293 Gal4-DAX1 luciferase reporter, luminescence. 0.99% of 340,000 active. inhibition, % at 6.75 µM;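 active = inhibition above the mean over all tested compounds plus 3 SD, cut at about 4.2% in these data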;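 also: 0% = DAX1-transfected cells with DMSO and 100% = empty-vector control cells with DMSO; inhibition shows as a rise in luminescence from relieved DAX1 repression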
Target sequence (P51843 207-470 limits assumed): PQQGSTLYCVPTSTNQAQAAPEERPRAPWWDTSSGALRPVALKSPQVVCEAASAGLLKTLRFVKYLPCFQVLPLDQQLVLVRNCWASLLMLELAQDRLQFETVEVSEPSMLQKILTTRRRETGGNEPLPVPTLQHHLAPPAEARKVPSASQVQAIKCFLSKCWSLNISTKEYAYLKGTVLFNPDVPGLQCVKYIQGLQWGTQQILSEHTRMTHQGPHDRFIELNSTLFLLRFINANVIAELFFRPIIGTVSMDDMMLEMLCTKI
hgDAF-12 ag – hgDAF-12 agonism, primary luciferase screen. HEK293 GAL4-hgDAF12 UAS-luciferase reporter, agonist luminescence; normalized to butyrate control. activation, % at 6.8 µM. 1.8% of 370,000 active;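 active = activation above a cutoff set at the mean of all screened compounds plus 3 SD, cut at about 10% in these data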;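 also: 0% = DMSO wells and 100% = sodium butyrate wells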
hcDAF12 agonist – activators of H. contortus DAF-12 nuclear receptor. AID 652067. HEK293 hcDAF-12 lit1-tk-luc reporter, luminescence; 0% DMSO, 100% Δ7-dafachronic acid. 1.4% of 370,000 active. activation, % at 6.8 µM;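 active = activation above the mean of all tested compounds plus 3 SD, cut at about 5.5% in these data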;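 also: 100% = response to 3 µM Δ7-dafachronic acid high control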
ssDAF12 agonist – activators of S. stercoralis DAF-12 nuclear receptor. HEK293 ssDAF-12/GRIP1 lit1-tk-luc reporter, luminescence; % of 3 µM dafachronic acid response. activation, % at 6.8 µM. 1% of 370,000 active. AID 652126;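 active = activation above the mean over all tested compounds plus 3 SD, cut at about 0.9% in these data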;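 also: 0% = DMSO-only wells and 100% = 3 µM delta7-dafachronic acid wells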
SMARCA2 activ – SMARCA2 function activation, primary screen; MG213 cells, MMTV-luciferase reporter, dexamethasone, overnight; activation, % at 9.1 µM; AID 652017; 1% of 370,000 active; in the data active = activation above about 7.8%;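 also: 0% = vehicle wells and 100% = reference activator wells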
SMARCA2 conf – confirmation of SMARCA2 (BRM) function activators | AID 652260 | shares compounds with SMARCA2 activ | MG213 cells, MMTV-luciferase with dexamethasone, luminescence, overnight; MG213 cells expressing E1A, Rb sequestered; DMSO wells 0%, reference activator 100% | activation, % at 9.1 µM | 30% of 3,500 active;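 active = activation above its plate's cutoff, the mean activation of tested wells plus 3 SD, cut at about 7.9% in these data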
VP16 Luc act – GAL4-VP16 reporter activation counter-screen | shares compounds with SMARCA2 activ | HEK293 GAL4-VP16 pG5luc reporter, luciferase luminescence; scaled: DMSO wells 0%, SAHA wells 100% | 41% of 3,500 active | activation, % at 9.1 µM;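 active = activation above the solvent-only control well mean plus 3 SD, averaged across control plates, cut at about 5.2% in these data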
LXRb hcDAF ctr – LXR-beta agonism as hcDAF-12 counter-screen; shares compounds with hcDAF12 agonist; HEK293 Gal4-LXR tk-luc reporter, luminescence, 24 h; normalized: DMSO 0%, positive control 100%; activation, % at 6.8 µM; 3,400 tested, under 10 active;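 active = mean percent activation of the reporter above a cutoff set as the average over tested compounds plus their standard deviation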
hcDAF12 conf – hcDAF-12 agonism, confirmation assay; shares compounds with hcDAF12 agonist; HEK293 hcDAF-12 lit1-tk-luc reporter, luminescence; % of Δ7-dafachronic acid response; activation, % at 6.8 µM; 61% of 3,400 active;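 active = mean activation across triplicate tests above the threshold derived from the earlier primary screen, cut at about 5.5% in these data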;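 also: 0% = DMSO only wells and 100% = 3 µM Δ7-dafachronic acid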
hgDAF12 conf – hgDAF-12 agonism, confirmation assay | shares compounds with hgDAF-12 ag | HEK293 GAL4-hgDAF12 luciferase reporter, agonist mode; percent of butyrate response | activation, % at 6.8 µM | 80% of 3,300 active | AID 743050;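 active = mean activation over triplicate wells above the hit cutoff derived from the earlier primary screen, cut at about 11% in these data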;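 also: 0% = DMSO low control and 100% = 2 mM sodium butyrate high control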
LXR ag 2 – counter-screen for DAF-12 agonists: agonists of human LXR-beta; AID 743051; shares compounds with hgDAF-12 ag; 3,300 tested, under 10 active; HEK293 Gal4-LXR luciferase reporter, 24 h; activation, % at 6.8 µM;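 active = mean activation of the triplicate above a set limit carried over from the primary screen, none filed active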
The depositor's hits bear a star; . = not tested or not shown.

SMILES	DAX1 inh-1	DAX1 inh-2	hgDAF-12 ag	hcDAF12 agonist	ssDAF12 agonist	SMARCA2 activ	SMARCA2 conf	VP16 Luc act	hgDAF12 conf	LXR ag 2	others
O=C(NCCc1ccccc1)NC1CCCCC1	3	1	14*	5	0	11*	9.0*	7.7*	10	1
O=C(Nc1ccc(N2CCCCCC2)cc1)c1ccccc1Cl	1	2	17*	1	1	8.0*	5	8.0*	19*	1
Cc1ccc(OCc2cc(C(=O)N3CCN(C)C[C@@H]3c3ccccc3)no2)cc1C	3	1	5	4	0	4	.	.	.	.
CCc1ccc(-c2cnc3ccccc3n2)cc1NC(=O)CNC(=O)c1ccccc1	3	1	19*	13*	1.1*	8.1*	7	18*	9	1	LXRb hcDAF ctr=2;hcDAF12 conf=6.6*
COc1cc(/C=N/N(C)c2ccccc2)ccc1O	3	3	17*	7.5*	0	9.3*	4	9.9*	18*	1	LXRb hcDAF ctr=2;hcDAF12 conf=8.2*
Cc1cc(/C(N)=N/OC(=O)c2ccccc2Cl)no1	3	.	14*	13*	1.2*	8.6*	12*	11*	17*	1	LXRb hcDAF ctr=2;hcDAF12 conf=9.6*
Cc1nc2c(c(=O)c3ccccc3n2C)c(=O)n1-c1ccccc1	0	0	0	3	-1	-2	.	.	.	.
COc1ccc(-c2nc3ccc(C)cn3c2NCc2ccc3c(c2)OCO3)cc1	0	2	10	0	-1	5	.	.	.	.
O=C(CCN1C(=O)S/C(=C/c2ccc(Cl)cc2)C1=O)N1CCOCC1	1	1	-1	0	-1	-3	.	.	.	.
O=C(NCCc1ccc(Cl)cc1)C1CCCN1C(=O)Nc1ccc(F)cc1 (stereo not given)	0	-1	1	-1	-2	-1	.	.	.	.
CC(NC(=O)C1CCCCC1)C(c1cccs1)N1CCOCC1 (stereo not given)	-1	3	-2	0	-1	-2	.	.	.	.
CC1CCCCN1CCCNC(=O)c1ccc2nc(N3CCCCC3)sc2c1 (stereo not given)	4.0*	1	14*	3	1.4*	17*	9.4*	9.8*	12*	0
CC(C)CCNC(=O)[C@H](CSCc1ccccc1)N1Cc2ccccc2C1=O	-1	1	-2	1	-2	-2	.	.	.	.
COc1ccc(NC(=O)NCCCN2CCc3ccccc3C2)cc1	1	1	0	3	-1	-2	.	.	.	.
CCOC(=O)c1cnc(-c2ccccc2)nc1N1CCOCC1	-1	0	1	0	-1	0	.	.	.	.
Cc1ccccc1OCc1nc2ccccc2[nH]1	4	2	19*	2	0	8.9*	2	14*	17*	1
Cc1onc(-c2ccccc2)c1C(=O)OCC(=O)c1ccccc1	0	-1	1	-1	-1	0	.	.	.	.
Cc1nc(N2CCN(c3ccccn3)CC2)c2c(C)c(C(=O)Nc3ccc(F)cc3F)sc2n1	0	1	1	0	-1	2	.	.	.	.
CC(=O)c1sc(-c2ccccc2)cc1NS(=O)(=O)c1ccccc1	0	.	0	0	-1	-2	.	.	.	.
OCC1OC(n2ccc3c(NO)ncnc32)C(O)C1O (stereo not given)	-5	-3	-4	1	-2	-9	.	.	.	.
c1ccc(C2=Nc3ccccc3NC(c3ccccc3)C2)cc1 (stereo not given)	3	3	14*	1	0	9.7*	3	7.0*	15*	0
Cn1c(NC(=O)c2cc(-c3ccc4c(c3)OCO4)nc3ccccc23)cc(=O)n(C)c1=O	1	2	3	1	0	5	.	.	.	.
Cc1nc(NC(=O)c2ccccc2)sc1C	2	3	14*	3	1.0*	8.2*	7	7.8*	16*	1
Cc1ccc(C(=O)Nc2nnc(C)s2)cc1	4.3*	.	16*	6	0	13*	6	16*	12*	1
CCN(c1cccc2ccccc12)S(=O)(=O)c1cccs1	-2	0	4	1	-1	1	.	.	.	.
SMILES	DAX1 inh-1	DAX1 inh-2	hgDAF-12 ag	hcDAF12 agonist	ssDAF12 agonist	SMARCA2 activ	SMARCA2 conf	VP16 Luc act	hgDAF12 conf	LXR ag 2	others
O=c1nc(N/N=C/C=C/c2ccccc2)cn[nH]1	2	-1	16*	3	0	12*	12*	6.7*	14*	1
O=C(O)c1ccc(-c2nc3ccccc3[nH]2)cc1	0	0	1	-2	-1	0	.	.	.	.
c1ccc2oc(-c3ccc4nc[nH]c4c3)nc2c1	3.8*	2	19*	4	0	9.6*	10*	14*	18*	1
O=C(Nc1ccc(Br)cn1)c1ccc2ccccc2c1	2	2	14*	4	1.6*	9.3*	12*	14*	19*	1
Oc1ccc(-c2csc(-c3cccnc3)n2)c(O)c1	1	1	25*	0	0	8.2*	13*	12*	20*	1
Nc1nc(Nc2ccc(Cl)cc2)nc(NCCO)c1[N+](=O)[O-]	-1	.	-1	1	-1	0	.	.	.	.
O=C(O)C1CC1C(=O)Nc1cc(F)ccc1F (stereo not given)	1	1	-3	-2	-1	0	.	.	.	.
COc1ccc(/C=C2/C(=O)N(Cc3ccccc3)N=C2C)cc1	0	1	-1	-1	0	-4	.	.	.	.
CCCn1c(=NC(=O)c2ccco2)c(C(=O)OCC)cc2c(=O)n3ccccc3nc21	1	2	13*	4	1	13*	4	2	0	0
